From ChEMBL document CHEMBL3433997, “St. Jude Leishmania screening dataset” (2016)

Tests used:
Assay type in all cases: functional
[1] = molecular target: Solute carrier family 2, facilitated glucose transporter member 1 (Homo sapiens) (UniProt P11166); assay: ST_JUDE_LEISH: Cytotoxicity at 2uM final concentration against transgenic Leishmania Mexicana promastigotes LmGLUT1 that are glucose transport deficient and complemented with the human glucose transporter GLUT1. Activity is measured by DNA content using SYBR green in vitro
Chain of Solute carrier family 2, facilitated glucose transporter member 1 (Homo sapiens) (P11166 whole entry): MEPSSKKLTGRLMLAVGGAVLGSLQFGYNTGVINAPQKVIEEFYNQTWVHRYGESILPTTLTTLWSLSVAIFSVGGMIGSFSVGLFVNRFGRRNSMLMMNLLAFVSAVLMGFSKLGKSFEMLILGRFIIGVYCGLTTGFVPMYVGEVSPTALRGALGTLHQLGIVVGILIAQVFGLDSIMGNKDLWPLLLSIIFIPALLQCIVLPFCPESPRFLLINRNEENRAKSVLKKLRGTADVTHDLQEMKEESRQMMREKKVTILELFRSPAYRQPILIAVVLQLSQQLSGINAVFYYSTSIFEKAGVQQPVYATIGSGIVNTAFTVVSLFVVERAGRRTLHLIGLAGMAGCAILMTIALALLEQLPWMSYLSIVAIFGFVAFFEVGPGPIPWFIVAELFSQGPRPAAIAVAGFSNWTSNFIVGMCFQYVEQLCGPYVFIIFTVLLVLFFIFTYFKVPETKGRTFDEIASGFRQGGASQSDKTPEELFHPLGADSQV

[2] = molecular target: Hexose transporter 1 (Plasmodium falciparum) (UniProt O97467); assay: ST_JUDE_LEISH: Cytotoxicity at 2uM final concentration against transgenic Leishmania Mexicana promastigotes LmPfHT that are glucose transport deficient and complemented with the Plasmodium falciparum hexose transporter. Activity is measured by DNA content using SYBR green in vitro
[3] = molecular target: Glucose transporter (Leishmania mexicana) (UniProt O61059); assay: ST_JUDE_LEISH: Cytotoxicity at 2uM final concentration against transgenic Leishmania Mexicana promastigotes LmGT2 that are glucose transport deficient and complemented with the L. Mexicana glucose transporter 2. Activity is measured by DNA content using SYBR green in vitro

| SMILES | inhibition [1] | inhibition [2] | inhibition [3] |
| --- | --- | --- | --- |
| O=S(=O)(c1ccccc1Cl)N1CCCCC(c2ccc(C(F)(F)F)cc2)=N1 | 1.24% | 2.48% | -2.05% |
| O=C(Nc1ccc(N2CCCCC2)c(Cl)c1)c1nc[nH]n1 | 2.18% | -0.39% | 1.65% |
| COc1ccc2nc3cc(Cl)ccc3c(Nc3ccc(Oc4ccc(Nc5c6ccc(Cl)cc6nc6ccc(OC)cc56)cc4)cc3)c2c1 | 1.15% | 1.19% | 1.3% |
| COc1ccc2[nH]c(C)cc(=NN=Cc3cccc(Cl)c3)c2c1 | -0.18% | 4.08% | -1.05% |
| Cc1cc(N[C@@H](Cc2ccccc2)C(=O)NCc2cccs2)nc(NCCc2ccccc2)n1 | 2.96% | 2.94% | -1.2% |
| C=C(C)C1CC=C(CN2CCC(N3CCc4cc(NC(=O)c5cc(C)on5)ccc43)C2)CC1 (stereo not given) | 2.54% | 4.39% | 4% |
| NC1CCN(Cc2cccc(-c3ccc(-c4nc5ccccc5[nH]4)s3)c2)C1 (stereo not given) | 3.94% | 2.41% | 4.58% |
| CN1C(C)(C)CC(NC(=O)c2ccc(-c3nc4cc(Cl)c(Cl)cc4[nH]3)cc2)CC1(C)C | 2.52% | 2.2% | 2.38% |
| O=C(Nc1ccccc1)N(Cc1ccccc1-c1cccc(CNCc2ccc3c(c2)OCO3)c1)C1CCN(Cc2ccccc2)CC1 | -2.93% | -2.6% | -2.56% |
| COc1ccc(CNC2CCN(C)CC2)cc1-c1ccc(S(=O)(=O)NCc2ccccc2)c(C)c1 | 7.68% | 8.41% | 7.94% |
| Oc1ccc2c(c1NCC1CCCCC1)CCCC2 | 2.5% | 2.89% | 1.57% |
| Fc1cccc(COc2ccc(Nc3ncnc4sc(C#C[C@H]5CCCN5)cc34)cc2F)c1 | 0.5% | 2.54% | 0.52% |
| COc1ccc(NC(=O)/C=C/c2ccccc2Cl)cc1OCCN1CCN(c2ccncc2)CC1 | 1.29% | -0.96% | -1.49% |
| CC1CN(CC(O)Cn2c3ccc(Br)cc3c3cc(Br)ccc32)CC(C)O1 (stereo not given) | 2.95% | 2.45% | 3.29% |
| O=C(c1cccc(Br)c1)N1CCN(c2ccc([N+](=O)[O-])c(NC3CC3)c2)CC1 | 4.9% | 4.63% | 1.63% |
| CN(CCNCc1ccc(-c2cccc(-c3nc4ccccc4[nH]3)c2)cc1)S(C)(=O)=O | 0.68% | 0.26% | 1.73% |
| O=C(O)c1ccc2nc(-c3ccccn3)c(-c3ccccn3)nc2c1 | -0.91% | -3.35% | -0.14% |
| Cc1ccc(OCCCON2C(=N)N=C(N)NC2(C)C)cc1C | 2.79% | 2.67% | 1.46% |
| CCN(CC)CCN(Cc1ccc(-c2ccc(C(F)(F)F)cc2)cc1)C(=O)Cn1c(CCc2cccc(F)c2F)c(C)c(=O)c2ccccc21 | 1.84% | 1.5% | 3.04% |
| NCc1ccc(CNCc2ccc(-c3ccc(-c4nc5cc(F)ccc5[nH]4)cc3)cc2)cc1 | 10.3% | 5.39% | 5.05% |
| CC(C)(CNCc1cccc(Oc2ccccc2)c1)c1nc(-c2ccnc(N)n2)c(-c2ccc(Cl)c(O)c2)[nH]1 | -0.85% | -0.2% | -0.78% |
| Cc1ccc(NC(=O)c2ccc3ncccc3c2)cc1OC1CCN(CCC(C)C)CC1 | 3.07% | 2.35% | 4.09% |
| CC(C)(C)c1ccc(CNC(=O)/C=C/c2ccc(CNC3CCNCC3)cc2)cc1 | -1.23% | -1.07% | -1.84% |
| N=C(/N=C(/NCCCCCCN/C(=N\C(=N)Nc1ccc(Cl)cc1)N1CCCCC1)N1CCCCC1)Nc1ccc(Cl)cc1 | -2.47% | -2.65% | -0.71% |

| SMILES | inhibition [1] | inhibition [2] | inhibition [3] |
| --- | --- | --- | --- |
| Oc1ccc(-c2nc3c4cc(I)ccc4c4ccc(I)cc4c3[nH]2)cc1 | 2.27% | -1.87% | -2.11% |
| CNCCNCc1ccc(-c2ccc(-c3nc4cccc(C)c4[nH]3)cc2)cc1 | 5.52% | 4.65% | 4.77% |
| Cc1cccc2nc(-c3ccc(-c4ccc(CN5CCCC(O)C5)cc4)cc3)[nH]c12 (stereo not given) | 25.8% | 30.8% | 19.8% |
| CCN(CC)CCOc1c(Cl)cc(Cl)cc1CNCCCNc1cc(=O)c2ccccc2[nH]1 | 0.34% | 1.03% | 4.06% |
| Cc1csc2nc(C(C)c3ccc(NC(=O)c4cccs4)cc3)oc(=O)c12 (stereo not given) | 1.03% | -0.57% | -0.38% |
| CC(C)c1sc(N2CCN(C)CC2)nc1C(=O)NCCc1cccc(Cl)c1 | 6.7% | 3.42% | 3.93% |
| CC(C)C[C@H](NC(=O)c1ccc(OCCN2CCOCC2)cc1)C(=O)N[C@H](/C=N/N(C)C(=O)c1ccccc1)CCc1ccccc1 | 3.84% | 8.34% | 2.75% |
| O=C(c1cc2ccccc2o1)N1CCc2cc3nccc(N4CCN5CCC[C@H]5C4)c3cc21 | 3.95% | 4.36% | 6.35% |
| CC(C)(C)c1ccc2nccc(Nc3cccc(O)c3)c2c1 | 2.99% | 2.35% | 2.33% |
| CC(C)CNC(=S)N1CCCN(c2nc3ccc(Cl)cc3s2)CC1 | 3.18% | 2.71% | 0.2% |
| CCc1ccc(NC(=O)N(CCCN2CCN(C)CC2)Cc2csc(-c3ccc(CNCc4ccccc4)cc3)n2)cc1 | -1.59% | -0.93% | 3.09% |
| CN1CCC(NCc2ccc(-c3cccc(-c4nc5ccccc5[nH]4)c3)cc2)CC1 | 1.67% | 2.05% | 1.64% |
| COc1ccc2ncc(F)c([C@H](O)CN3CCC(NCc4ccc5c(c4)OCCO5)CC3)c2c1 | 4.19% | 2.23% | 1.28% |
| O=C(Nc1cccc(CN2CCCN(Cc3ccc(O)cc3)CC2)c1)c1ccc(Cl)c(Cl)c1 | 10.6% | 11% | 5.2% |
| CCCC(C)NC[C@@H](O)[C@H](Cc1ccccc1)NC(=O)c1cc(C2CCCC2)cc(N2CCCCS2(=O)=O)c1 (stereo not given in full) | 3.4% | 3.66% | 2.98% |
| CN(C)CCCOc1ccc(CNCc2cccc(Oc3ccc(Cl)cc3)c2)cc1 | 6.24% | 2.32% | 3.82% |
| Cc1ccc(F)c(OCC2CCCN(c3ccc(C(=O)NC4CC4)cn3)C2)c1 (stereo not given) | 3.46% | 4.3% | 2.18% |
| Cc1ccc(Cc2c(N)nc3nc(N)nc(N)c3c2C)cc1 | 4.96% | 8.67% | 6.55% |
| Fc1cccc(COc2ccc(Nc3ncnc4sc(C#Cc5ncc[nH]5)cc34)cc2Cl)c1 | 0.39% | -0.11% | -0.59% |
| CNC(=O)c1ccccc1Nc1nc(Nc2cccc(CS(C)(=O)=O)c2)ncc1C | 3.44% | 11.9% | 8.04% |
| O=C(NCCN1CCCCC1)c1cccc(Nc2nccc(Nc3ccc(Oc4ccccc4)cc3)n2)c1 | -0.01% | -0.85% | -0.27% |
| c1ccc2c(c1)CN(CC1CCOCC1)CC1(CCN(Cc3c[nH]c4cnccc34)CC1)O2 | 0.57% | 1.23% | 0.88% |
| O=C1CCCN1CCCNCc1ccc(-c2cccc(-c3nc4cc(F)ccc4[nH]3)c2)cc1 | -2.56% | -0.8% | -2.7% |
| COc1cc(CCCON2C(=N)N=C(N)NC2(C)C)cc(OC)c1OC | 1.04% | -0.26% | 1.06% |

| SMILES | inhibition [1] | inhibition [2] | inhibition [3] |
| --- | --- | --- | --- |
| CCOc1cc(CC)ccc1C1CCN(CCCCNC(=O)c2ccc(NC(=O)c3ccc(C#N)cc3)cc2)CC1 | 2.45% | 0.91% | 2.06% |
| Cc1cc(N[C@@H](CC(C)C)C(=O)NCc2cccs2)nc(NCCc2cccs2)n1 | 7.52% | 5.28% | 3.84% |
| COc1ccc2nccc([C@@H](O)CN3CCC(NCc4ccc5c(c4)N(C)C(=O)CO5)CC3)c2c1 | 0.27% | 0.25% | 0.03% |
| CCCN(CCC)CC(O)COc1ccccc1C(=O)Nc1ccccc1 (stereo not given) | 1.49% | 1.09% | -5% |
| CCCCCCNC(=O)C1Cc2c([nH]c3ccc(F)cc23)C2(CCN(Cc3ccccc3)CC2)N1 (stereo not given) | 12.7% | 9.28% | 7.57% |
| COc1ccc2ncc(Cl)c(N3CCC(CCNCc4ccc5c(n4)NC(=O)CS5)CC3)c2c1 | 2.36% | 0.92% | 3.01% |
| O=C(/C=C/c1ccc([N+](=O)[O-])cc1)N1CCC(NS(=O)(=O)c2ccc(F)cc2)CC1 | 6% | 3.96% | 7.08% |
| Cc1ccc2[nH]c3c(NCCCN(C)C)ncnc3c2c1 | -1.63% | -0.22% | -0.28% |
| CC(C)N(Cc1ccccc1)C(=O)CN1C(=O)COc2ccc(S(=O)(=O)N3CCCCCC3)cc21 | 4.92% | 1.02% | 10.5% |
| N#Cc1ccc2c(c1)CCN(CCC1CCC(NC(=O)/C=C/c3c[nH]c4ccc(F)cc34)CC1)CC2 (stereo not given) | 0.97% | 3.57% | 2.6% |
| CC[C@H](C)CNC(=O)c1cncc(-c2ccc(CNCCCc3ccccc3)cc2)c1 | 1.47% | -1.11% | -2.21% |
| C[C@H](Cc1ccc(OCCCCCOc2ccc(C[C@@H](C)NC[C@H](O)c3cccc(Cl)c3)cc2)cc1)NC[C@H](O)c1cccc(Cl)c1 | 106% | 104% | 107% |
| O=C(c1cccc(-c2cccc(-c3nc4cc(F)ccc4[nH]3)c2)c1)N1CCCCC1CN1CCC(O)C1 (stereo not given) | 0.52% | -0.32% | 0.51% |
| O=C(Nc1ccc(C(F)(F)F)cc1)c1ccc(S(=O)(=O)NC2CCN(CC3CCCCC3)C2)cc1 (stereo not given) | -3% | 1.05% | -3.85% |
| O=C(NCC1CCN(Cc2ccsc2)C1)c1cc(-c2cccc(C(F)(F)F)c2)cs1 (stereo not given) | 1.96% | 0.91% | 3.66% |
| COc1cc(NC(=O)c2sc(-c3ccc(Cl)cc3)cc2NC(=O)c2cccc(N(C)C)c2)ccc1OCCN1CCCC1 | 0.3% | 0.22% | 0.53% |
| COc1ccc(C(C(=O)NC2CCN(C[C@H](O)c3ccnc4ccc(OC)cc34)CC2)N2CCN(c3ccc(Cl)c(Cl)c3)CC2)cc1 (stereo not given in full) | -0.26% | -2.17% | -4.15% |
| CCOc1cc(C(=O)NCCN(C(C)C)C(C)C)ccc1-c1nc2cc(Cl)ccc2[nH]1 | 2.57% | 1.66% | 3.92% |
| CCCCCCCCCN1CC[C@@H](CCCc2ccnc3ccc(O)cc23)[C@@H](CC)C1 | -2.45% | -2.37% | -1.91% |
| CC(C)NCc1cccc(-c2ccc(NC(=O)c3ccc(C#N)cc3)cc2)c1 | 14.9% | 12.1% | 10% |
| Cc1cc(C2CCN(CCCCNC(=O)c3ccc(NC(=O)c4ccc(Cl)cc4)cc3)CC2)c(C)cc1OCCN(C)C | 9.34% | 8.76% | 9.76% |
| CN1CCc2cc(Br)c(O)cc2C1Cc1ccccc1Cl (stereo not given) | -1.43% | -1.61% | -2.87% |
